Rows were chosen to be rich in hits. Some 1.5% of all compounds tested hit in one or more screens of this group.
RAD52 inh = inhibitors of human RAD52 DNA annealing; 0.46% of 360,000 active; inhibition, % at 18.7 µM; recombinant RAD52 DNA annealing, FRET fluorescence; P43351;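 active = every replicate showing at least 50% inhibition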
MLL AF4-AF9 inh = MLL-AF4/AF9 protein interaction inhibition; P42568; AlphaScreen, biotin-AF4 peptide binding to FLAG-AF9; inhibition, % at 10 µM; 0.47% of 350,000 active; AID 651704;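 active = every replicate reaching a set inhibition limit, whatever the replicate mean, cut at about 25% in these data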;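 also: 0% = plate neutral control median and 100% = total signal loss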
CASP6 VEID inh = inhibitors of human caspase-6. P55212. purified caspase-6, Z-VEID-R110 cleavage fluorescence. inhibition, % at 12.5 µM. 0.53% of 350,000 active;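 active = mean inhibition across replicates at least about 35%, with every replicate also reaching that limit, limit read from the data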;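 also: 0% = median of neutral control wells and 100% = no fluorescence left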
Target sequence (P55212 24-179 limits assumed): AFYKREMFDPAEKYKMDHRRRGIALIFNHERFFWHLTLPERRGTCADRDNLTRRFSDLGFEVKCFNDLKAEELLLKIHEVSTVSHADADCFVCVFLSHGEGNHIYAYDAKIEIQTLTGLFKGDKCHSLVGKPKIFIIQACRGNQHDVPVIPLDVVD
Target sequence (P55212 194-293 limits assumed): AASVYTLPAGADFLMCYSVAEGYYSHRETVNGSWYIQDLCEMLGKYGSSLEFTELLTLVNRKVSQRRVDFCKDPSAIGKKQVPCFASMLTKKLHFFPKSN
NSD2 HMT inh = NSD2 (human) methyltransferase inhibition | inhibition, % at 12.5 µM | 0.54% of 310,000 active | AID 743445 | NSD2 peptide methylation, AlphaScreen, 120 min | O96028; in the data active = inhibition above about 50%
miR-122 sensor = blocks miR-122 activity in Huh7 sensor cells; AID 602342; activation (reporter increase), % at 12.5 µM; 0.3% of 340,000 active; Huh7 miR-122 Renilla luciferase sensor, 48 h; neutral wells = 0, positive control = 100;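 active = mean replicate activation score at least 90 and every replicate individually at or above 90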;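 also: higher luciferase means less miR-122 activity so hits act as miR-122 inhibitors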
RAD52 DNA ctr = binds DNA, flagging false RAD52 inhibitor hits. Salmon sperm DNA/acridine orange FP displacement, DNA binding. shares compounds with RAD52 inh. AC50, µM. AID 652128. 8% of 1,000 active;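 active = fitted half-maximal concentration for signal loss at or below twice the highest dose tested, in every separate run, actives reach about 64 µM in these data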
CASP1 counter = blocks human caspase-1 in a selectivity counter-screen | shares compounds with CASP6 VEID inh | purified caspase-1, Z-YVAD-R110 cleavage fluorescence | activity change, negative = inhibition, % at 35 µM | 100 tested, under 10 active | AID 743289;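 active = compounds lowering fluorescence whose fitted half-maximal concentration is no more than twice their top tested dose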
Target sequence (P29466 whole entry, looked up): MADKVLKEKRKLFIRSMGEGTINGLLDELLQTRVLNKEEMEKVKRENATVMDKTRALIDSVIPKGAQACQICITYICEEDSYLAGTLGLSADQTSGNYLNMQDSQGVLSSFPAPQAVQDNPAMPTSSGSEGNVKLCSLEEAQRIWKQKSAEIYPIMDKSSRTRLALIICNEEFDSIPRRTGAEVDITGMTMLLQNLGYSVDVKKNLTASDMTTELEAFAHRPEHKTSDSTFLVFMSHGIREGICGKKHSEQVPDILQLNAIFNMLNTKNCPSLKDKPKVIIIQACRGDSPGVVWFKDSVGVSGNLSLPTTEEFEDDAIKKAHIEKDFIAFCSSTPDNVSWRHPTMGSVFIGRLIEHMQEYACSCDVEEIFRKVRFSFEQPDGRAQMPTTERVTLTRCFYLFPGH
AlphaScreen art = interferes with AlphaScreen signal, flagging NSD2 false positives | shares compounds with NSD2 HMT inh | AlphaScreen artifact counterscreen, preloaded methylated H4 peptide | AC35, µM (doses to about 10 µM), for the others: at the highest dose activity change, negative = signal loss | 9.4% of 1,500 active; call rule not given here
* hit, by the source's call; i = inactive; ? = inconclusive; . = no result given; [ ] = another dose, or the depositor's remark.

SMILES | RAD52 inh | MLL AF4-AF9 inh | CASP6 VEID inh | NSD2 HMT inh | miR-122 sensor | CASP1 counter | others
Cc1ccc(S(=O)(=O)Nc2csc(C)c2C(=O)O)cc1 | -29 | -9 | 61* | 18 | . | -3
O=C(Nc1ccc2nc3n(c(=O)c2c1)CCCCC3)c1c(F)ccc([N+](=O)[O-])c1F | -13 | 4 | 60* | 25 | 67 | 14
Cc1ccccc1-c1cnc2c(c1)C(=O)N([C@@H](C)CO)C[C@@H](C)[C@@H](CN(C)CC1CC1)O2 | . | . | . | . | -2[16.7 µM] | .
COc1cccc(S(=O)(=O)N[C@@H]2CC[C@H](CC(=O)NCc3ccc(Cl)cc3)O[C@H]2CO)c1 | -1 | 1 | 4 | . | . | .
COCCN(C(=O)COC(=O)c1cc2c(s1)CCC2)c1c(N)n(Cc2ccccc2)c(=O)[nH]c1=O | -25 | -13 | 80* | 72* | -6 | -1
O=P(c1ccccc1)(c1ccccc1)c1cc(S(=O)(=O)O)ccc1O | -12 | -1 | 77* | 29 | . | 5
COCC(=O)Nc1ccc2c(c1)C(=O)N(C)[C@H]1CC[C@H](CC(=O)NCc3ccccc3F)O[C@@H]1CO2 | 5 | -3 | -1 | . | . | .
CCN(CC)CCNC(=S)Nc1ccc2nc(N3CCCC3)cc(C)c2c1 | 76* | 9 | -53 | 66* | -6 | . | RAD52 DNA ctr=i;AlphaScreen art=-4%
COc1cc2c(oc(=O)c3cc(C)cc(OC)c32)c2c(C3OC(C)C(O)C(C)(O)C3O)ccc(O)c12 (configuration not stated) | 73* | -1 | 28 | 86* | -1 | . | RAD52 DNA ctr=i;AlphaScreen art=-2%
O=C(OCc1nnc(-c2ccccc2)o1)c1ccc([N+](=O)[O-])s1 | -14 | 2 | 99* | -1 | 1 | 1
O=C(Nc1ccc(S(=O)(=O)Nc2cnc3ccccc3n2)cc1)c1ccc(Cl)c([N+](=O)[O-])c1 | -31 | -2 | 62* | 10 | -15 | -4
CO[C@H]1CN(C)C(=O)c2cc(NC(C)=O)ccc2OC[C@@H](C)N(C(=O)CC2CC2)C[C@H]1C | 20 | 12 | 56* | . | -32[16.7 µM] | -8
C[C@@H]1CCCCO[C@@H](CN(C)Cc2ccc3c(c2)OCO3)[C@@H](C)CN([C@@H](C)CO)C(=O)c2cc(N(C)C)ccc2O1 | . | . | . | . | 4[16.7 µM] | .
O=C(COC(=O)c1ccc([N+](=O)[O-])s1)Nc1ccc(F)cc1 | 3 | 2 | 98* | . | 0 | 2
COc1cc(OC)cc(-c2sc3ccc(OC)cc3c2C#CC2(N)CCCCC2)c1 | -55 | 10 | -5 | . | 3 | . | RAD52 DNA ctr=i
COc1ccc(N[C@@H]2CCN3C(=O)c4ccccc4[C@@H]3C[C@H]2O)cc1 | -5 | 0 | 6 | . | . | .
C[C@H](CO)N1C[C@H](C)[C@@H](CN(C)CC2CCCCC2)Oc2ccc(NC(=O)Nc3ccc(C(F)(F)F)cc3)cc2C1=O | 4 | -2 | 1 | . | -18[16.7 µM] | .
O=C1NC(=O)C(=Cc2ccccc2[N+](=O)[O-])S1 | -15 | 1 | 67* | 34 | 3 | 4
Cc1cc(C=O)c(C)n1-c1cc(C(=O)O)cc(C(=O)O)c1 | -15 | -10 | 41* | 84* | . | 7 | AlphaScreen art=-5%
Cn1cnnc1SCC(=O)Nc1ncc([N+](=O)[O-])s1 | -25 | -6 | 39* | 35 | 1 | -4
Nc1ccc(C2=Nc3cccc4cccc(c34)N2)cc1 | -3 | 7 | -5 | 6 | -1 | .
C[C@@H]1CN([C@H](C)CO)C(=O)c2cc(NC(=O)CCCN(C)C)ccc2O[C@@H](C)CCCCO[C@@H]1CN(C)Cc1ccc(C(=O)O)cc1 | 3 | -18 | 8 | . | . | .
C/C(CC(=O)N1CCCC1)=N\NC(=O)c1cc2ccccc2cc1O | 3 | -8 | 39* | 70* | . | 13
CO[C@H]1CN(C)C(=O)c2ccc(NC(=O)C3CC3)cc2OC[C@H](C)N(C(=O)c2ccccc2)C[C@@H]1C | 1 | -1 | 7 | . | . | .
CO[C@@H]1CN(C)C(=O)c2cc(NS(=O)(=O)c3ccccc3)ccc2OC[C@@H](C)N(Cc2nccs2)C[C@H]1C | -9 | 3 | -1 | . | . | .
SMILES | RAD52 inh | MLL AF4-AF9 inh | CASP6 VEID inh | NSD2 HMT inh | miR-122 sensor | CASP1 counter | others
CN(C)C(=O)c1cccc(-c2ccc([C@@H]3[C@@H](CO)N4CCCCN(C(=O)C5CCCC5)C[C@@H]34)cc2)c1 | 8 | -5 | -1 | . | -23[16.7 µM] | .
C[C@H]1CN([C@@H](C)CO)C(=O)CCCn2cc(nn2)CO[C@H]1CN(C)S(=O)(=O)c1ccc(F)cc1 | 9 | 0 | -1 | . | -3[16.7 µM] | .
CC(C)(C)c1ccc(NC(=O)COC(=O)c2ccc([N+](=O)[O-])s2)cc1 | . | . | . | 17 | -8 | -9
O=C(COC(=O)c1ccc([N+](=O)[O-])s1)Nc1cccc(S(=O)(=O)NC2=NCCCCC2)c1 | -11 | -27 | 98* | . | . | 13
COc1ccccc1NC(=O)C[C@H]1CC[C@H]2[C@@H](COc3ccc(NC(C)=O)cc3C(=O)N2C)O1 | -9 | -1 | -1 | . | . | .
CC[C@H](CO)Oc1cc(NCc2cccc(N)c2)c2ncn(C(C)C)c2c1 | 16 | 11 | 46* | . | . | -4
Cc1ccc2c(=O)c(CN3CCCCCC3)c(C)[nH]c2c1C | 44 | 3 | -49 | 3 | 3 | . | RAD52 DNA ctr=i
C=CCN1CCc2nc(N)sc2CC1 | 66* | 6 | . | . | -11 | . | RAD52 DNA ctr=i
COc1cc(N(C(C)=O)c2ccc(O)c(C(=O)O)c2)c2ncccc2c1 | -14 | 2 | 44* | 86* | -3 | -2 | AlphaScreen art=-2%
COc1ccc(C2=Nn3c(nnc3-c3ccccc3F)SC2)cc1OC1CCCC1 | -9 | 11 | 1 | . | -1 | . | RAD52 DNA ctr=i
CCC(=O)Nc1ccc2c(c1)C(=O)N(C)C[C@@H](OC)[C@@H](C)CN(C(=O)c1ccccn1)[C@H](C)CO2 | -30 | ? | 0 | . | . | .
O=c1cc2c(=O)oc3cc(O)c(O)oc3c2c(O)c1O | -17 | -8 | 95* | . | . | -8
CC(C)NC(=O)N[C@@H]1C[C@@H]2O[C@@H](CO)CC[C@@H]2O[C@@H]1CCc1ccc(-c2ccc(F)cc2)cc1 | -10 | -4 | -1 | . | . | .
CCOc1ccc(CCN2C(=S)N([C@@H](Cc3ccc(O)cc3)CN3CCCC3CN3C(=S)NC[C@@H]3Cc3ccc(O)cc3)C[C@@H]2CC(C)C)cc1 (some centres not stated) | -46 | -1 | 4 | . | -2 | .
CCOC(=O)c1c2c(n(C)c1C)C(=O)C(=O)c1ccc(Br)cc1-2 | . | . | . | . | -10 | .
[O-][n+]1onc2c1CCc1c-2nn(-c2ccccc2Cl)[n+]1[O-] | -8 | 9 | 82* | 4 | . | -1
O=C(Cc1cccc2ccccc12)Nc1ccccc1F | . | . | . | -2 | . | .
O=C(NCC[C@@H]1CC[C@H](NC(=O)C2CCCCC2)[C@@H](CO)O1)c1ccc(F)cc1 | 7 | -1 | 1 | . | . | .

Compound activity (PubChem)
